{"source": "PubChem BioAssay (EPA / NIEHS)", "note": "Active and inactive are the calls of the source. Rule for the calls: active = hit-call score of the fitted dose curve at least 0.9, where 1 is the maximum; inactive = score below 0.9."}
{"read-out": "Interleukin-8 (IL8), CXCL8 (gene 3576)", "test": "BSK_KF3CT_IL8: BioMAP Diversity Plus: KF3CT Assay for Interleukin-8 (IL8) Biomarker Activity (AID 2284254)", "details": "primary human keratinocytes with fibroblasts", "experimental": "BSK_KF3CT is a cell-based, multiplexed-readout assay that uses keratinocytes and foreskin fibroblasts, a human skin primary cell co-culture, with measurements taken at 24 hours after chemical dosing in a 96-well plate.BSK_KF3CT_IL8 is an assay component measured in the BSK_KF3CT assay. It measures IL-8 antibody related to regulation of gene expression using ELISA technology.Data from the assay component BSK_KF3CT_IL8 was analyzed at the endpoint, BSK_KF3CT_IL8, in the positive analysis fitting direction relative to DMSO as the negative control and baseline of activity. Using a type of binding reporter, gain or loss-of-signal activity can be used to understand protein changes. To generalize the intended target to other relatable targets, this assay endpoint is annotated to the 'cytokine' intended target family, where the subfamily is 'interleukins'.\nThe levels of cell surface (or secreted, indicated by the prefix \"s\") biomarker endpoints were measured by ELISA. Overt cytotoxicity to cells in confluent adherent cultures (all systems other than the BT system) was assessed by measuring total protein levels using sulforhodamine B (SRB) staining in parallel cultures at the time of biomarker measurements, indicated as SRB endpoints. For proliferation assays for adherent cell types, individual cell types are cultured at sub-confluence and relative cell numbers quantified by SRB staining at time points optimized for each system (48 h: 3C and CASM3C systems; 72 h: BT and HDF3CGF systems; 96 h: SAg system). SRB was performed by staining cells with 0.1% SRB after fixation with 10% TCA and reading wells at 560 nm.Viability and proliferation of PBMC (T cells) was quantified by Alamar Blue reduction for the SAg and BT systems. For PBMC viability (referred to as PBMC Cytotoxicity within the assay endpoint names), cells were plated (75,000/well in a 96-well plate) and then chemical samples added for 1 h before addition of activators, SEB and TSST-1 (20 ng/mL final concentration each). Cells were incubated for 90 h. Then, Alamar Blue (20 uL/well) (Invitrogen, Cat DAL1100) was added for 6 h, and the plates were read with a fluorescence microplate reader at 546/580 nm (excitation/emission). For PBMC proliferation, cells were plated and activated as above but incubated for only 16 h prior to addition of Alamar Blue. Plates were read after 6 h."}
{"smiles": "FC(F)C(F)(F)COCC1CO1", "note": "(stereo not given)", "outcome": "inactive"}
{"smiles": "FC(F)=C(F)C(F)(F)C(F)(F)C(F)(F)C(F)(F)C(F)(F)C(F)(F)F", "outcome": "inactive"}
{"smiles": "OC(O)(C(F)C(O)(O)C(F)(F)F)C(F)(F)F", "outcome": "inactive"}
{"smiles": "O=S(=O)(O)CCC(F)(F)C(F)(F)C(F)(F)C(F)(F)C(F)(F)C(F)(F)F", "outcome": "inactive"}
{"smiles": "O=C(Cl)C(F)(F)C(F)(F)C(F)(F)C(=O)Cl", "outcome": "inactive"}
{"smiles": "OCCC(F)(F)C(F)(F)C(F)(F)C(F)(F)F", "outcome": "inactive"}
{"smiles": "FC(F)(F)C(F)(F)C(F)(F)C(F)(F)C(F)(F)C(F)(F)I", "outcome": "inactive"}
{"smiles": "C[Si](C)(C)C(F)(F)C(F)(F)C(F)(F)F", "outcome": "inactive"}
{"smiles": "FC(F)(F)COC(OCC(F)(F)F)OCC(F)(F)F", "outcome": "inactive"}
{"smiles": "NCC(F)(F)C(F)(F)C(F)(F)C(F)(F)F", "outcome": "inactive"}
